According to PubChem BioAssay (NCATS):
Values without a mark were called inactive. Records with an inconclusive call do not appear. Active and inactive are the calls of the source. Unless noted, the call rests on the fitted dose curve; in most records, active means well fitted curve in either direction with a large enough effect (not every such curve was filed as active); inconclusive means small, poorly fitted or top-dose-only effect, or another doubt; inactive means flat fitted curve, though single readings scatter.

Tests used:
[1] = target: Lysosomal acid glucosylceramidase (Homo sapiens) (UniProt P04062); test: Glucocerebrosidase-p2 (AID 348; in the data active means potency below about 10 µM; further: potency means the concentration at half of the fitted maximal effect); settings: purified GBA, blue fluorogenic substrate, 40 min
Chain of Lysosomal acid glucosylceramidase (Homo sapiens) (P04062 whole entry, looked up): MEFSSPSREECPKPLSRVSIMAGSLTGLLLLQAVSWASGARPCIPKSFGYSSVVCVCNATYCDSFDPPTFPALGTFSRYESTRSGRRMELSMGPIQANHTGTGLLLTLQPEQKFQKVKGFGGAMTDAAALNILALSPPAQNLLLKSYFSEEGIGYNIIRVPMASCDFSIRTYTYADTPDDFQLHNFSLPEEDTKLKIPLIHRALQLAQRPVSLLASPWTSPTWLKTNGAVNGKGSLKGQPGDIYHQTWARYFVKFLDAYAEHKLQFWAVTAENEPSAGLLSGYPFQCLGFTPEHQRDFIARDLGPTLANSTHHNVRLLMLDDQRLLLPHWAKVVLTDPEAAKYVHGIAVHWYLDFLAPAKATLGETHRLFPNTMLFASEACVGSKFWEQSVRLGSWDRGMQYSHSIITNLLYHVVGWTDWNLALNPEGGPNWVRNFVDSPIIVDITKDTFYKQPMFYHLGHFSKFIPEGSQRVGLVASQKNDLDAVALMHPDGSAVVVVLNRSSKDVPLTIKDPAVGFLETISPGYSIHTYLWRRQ
Procedure, shortened: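 Normal human glucocerebrosidase (0.2 nM) with blue fluorogenic substrate (80 uM final) in citrate/phosphate pH 5.9 with 10mM sodium taurocholate, 0.01% tween-20; 40 min RT, NaOH/glycine stop; fluorescence Ex 365/Em 440; AC50 from a titration from 0.6 nM upwards.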

[2] = AP1 Signaling Pathway (AID 357); settings: ME-180 AP-1-bla reporter, EGF-induced, beta-lactamase ratio, 5 h; at 7.69 µM (top of the series) unless noted; further: on the % scale 0 is the no-effect control and ±100 the full control effect
Procedure, shortened: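 AP-1-bla ME-180 cells with beta-lactamase reporter under AP-1 response element, stimulated with EC50 EGF; compounds titrated, 5 hours at 37 degrees Celsius. CCF4 read at 460/530 nm ratio; positive and negative modulators judged by AC50.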

[3] = target: Cytochrome P450 1A2 (Homo sapiens) (UniProt P05177); test: p450-cyp1a2 (AID 410; calls by dose curve; further: potency means the concentration at half of the fitted maximal effect;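 on activity change, negative = inhibition: -100% = full effect of reference inhibitor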); settings: recombinant CYP1A2, luciferin-ME demethylation, luminescence; series mostly up to 57 µM
Chain of Cytochrome P450 1A2 (Homo sapiens) (P05177 whole entry, looked up): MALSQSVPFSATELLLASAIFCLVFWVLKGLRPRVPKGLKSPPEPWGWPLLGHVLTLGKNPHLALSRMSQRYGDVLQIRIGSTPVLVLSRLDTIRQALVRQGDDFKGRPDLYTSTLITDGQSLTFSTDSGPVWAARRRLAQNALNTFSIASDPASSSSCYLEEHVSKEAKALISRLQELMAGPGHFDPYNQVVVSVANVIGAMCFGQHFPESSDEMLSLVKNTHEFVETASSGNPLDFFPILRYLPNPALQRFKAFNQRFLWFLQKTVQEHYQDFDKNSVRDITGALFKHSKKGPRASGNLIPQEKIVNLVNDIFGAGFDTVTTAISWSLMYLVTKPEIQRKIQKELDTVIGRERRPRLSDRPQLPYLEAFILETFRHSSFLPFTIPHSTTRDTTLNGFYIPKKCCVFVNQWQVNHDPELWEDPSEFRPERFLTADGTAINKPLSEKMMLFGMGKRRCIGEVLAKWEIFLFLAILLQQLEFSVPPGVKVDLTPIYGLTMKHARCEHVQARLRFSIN
Procedure, shortened: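 20nM CYP1A2, 100uM Luciferin-ME (=Km), 100mM KPO4; cpd 10 min RT; +NADPH regen, 60 min RT; stop/detect 20 min; luminescence. Normalized to furafylline 57 uM = full inhibition.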

[4] = NFAT Signaling Pathway (AID 444); settings: Jurkat NFAT-bla M1, carbachol, beta-lactamase ratio, 5 h; at 7.69 µM (top of the series) unless noted;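 further: carbachol stimulus at about its EC50 of 1 µM final; on the % scale 0 is the no-effect control and ±100 the full control effect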
Procedure, shortened: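 Jurkat cells carrying an NFAT-driven β-lactamase reporter and co-transfected muscarinic M1 receptor were treated with compound plus carbachol (1 uM final, an EC50 level) for 5 h at 37 °C. CCF4 loading followed for 1 h at RT; 460/530 nm ratio gave %activity.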

[5] = Stat Signaling Pathway (AID 446); settings: ME-180 SIE beta-lactamase reporter, IL-6 stimulated, 5 h; at 7.69 µM (top of the series) unless noted;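 further: ME-180 cervical cancer cells given 40 pM IL-6 alongside compound; SIE-controlled beta-lactamase reporter measured as 460/530 nm FRET emission ratio; on the % scale 0 is the no-effect control and ±100 the full control effect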
Procedure, shortened: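 FRET read-out (405 nm excitation, 460/530 nm emission) of a beta-lactamase reporter under a STAT-inducible element in ME-180 cervical carcinoma cells. Cells with compound receive 40 pM IL-6 for 5 h. Values are normalised to AC90 stimulation and AC90 JAK-inhibitor controls.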

[6] = target: Glucocorticoid receptor (Homo sapiens) (UniProt P04150); test: GR-GFP Redistribution (AID 450;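 active means compounds whose dose series gives a full or clear partial fitted curve of increased nuclear translocation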; further: potency means the concentration at half of the fitted maximal effect); settings: U2OS GR-GFP nuclear translocation, laser cytometry, 2 h
Chain of Glucocorticoid receptor (Homo sapiens) (P04150 whole entry, looked up, the tested form may be a part): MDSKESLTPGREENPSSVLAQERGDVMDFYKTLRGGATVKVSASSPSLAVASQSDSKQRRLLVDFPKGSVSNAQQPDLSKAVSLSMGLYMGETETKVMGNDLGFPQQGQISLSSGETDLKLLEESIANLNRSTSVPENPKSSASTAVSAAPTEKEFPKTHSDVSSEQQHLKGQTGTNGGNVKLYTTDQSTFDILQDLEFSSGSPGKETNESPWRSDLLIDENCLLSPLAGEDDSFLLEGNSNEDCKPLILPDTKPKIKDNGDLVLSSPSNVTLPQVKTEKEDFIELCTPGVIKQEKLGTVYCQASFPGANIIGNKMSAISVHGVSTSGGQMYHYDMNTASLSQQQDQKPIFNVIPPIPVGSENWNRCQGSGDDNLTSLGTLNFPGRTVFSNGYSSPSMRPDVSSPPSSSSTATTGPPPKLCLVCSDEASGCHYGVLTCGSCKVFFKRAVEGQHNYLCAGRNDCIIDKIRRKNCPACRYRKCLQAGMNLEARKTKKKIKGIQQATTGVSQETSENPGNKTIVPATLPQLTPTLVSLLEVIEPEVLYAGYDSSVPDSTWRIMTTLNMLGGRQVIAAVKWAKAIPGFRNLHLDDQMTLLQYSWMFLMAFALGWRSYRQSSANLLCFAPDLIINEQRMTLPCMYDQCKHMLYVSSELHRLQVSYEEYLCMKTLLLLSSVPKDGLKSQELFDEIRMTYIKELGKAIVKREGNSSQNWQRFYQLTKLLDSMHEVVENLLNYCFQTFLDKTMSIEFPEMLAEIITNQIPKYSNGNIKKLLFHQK

[7] = target: Glucocorticoid receptor (Homo sapiens) (UniProt P04150); test: GR-EFC Redistribution (AID 451; calls by dose curve; further: potency means the concentration at half of the fitted maximal effect); settings: CHO-K1 GR-EFC translocation, beta-gal luminescence, 2 h
Procedure, shortened: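 CHO-K1 cells stably expressing nuclear-localized β-gal enzyme acceptor and GR fused C-terminally to the enzyme donor fragment; ligand-driven nuclear translocation restores β-gal by complementation. Compounds titrated up to 46 uM final, 2 h at 37 °C; luminescence read.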

[8] = target: 3',5'-cyclic-AMP phosphodiesterase 4B (Homo sapiens) (UniProt Q07343); test: qHTS Assay for Inhibitors of PDE-IV (AID 607; active means well fitted activation curve with a large enough effect in the main read-out, with a control signal flat, not every such curve was filed as active; further: % of control where 0% means no effect); settings: HEK293 ACTOne CNG channel cells, membrane potential fluorescence; series mostly up to 22.9 µM
Chain of 3',5'-cyclic-AMP phosphodiesterase 4B (Homo sapiens) (Q07343 whole entry, looked up): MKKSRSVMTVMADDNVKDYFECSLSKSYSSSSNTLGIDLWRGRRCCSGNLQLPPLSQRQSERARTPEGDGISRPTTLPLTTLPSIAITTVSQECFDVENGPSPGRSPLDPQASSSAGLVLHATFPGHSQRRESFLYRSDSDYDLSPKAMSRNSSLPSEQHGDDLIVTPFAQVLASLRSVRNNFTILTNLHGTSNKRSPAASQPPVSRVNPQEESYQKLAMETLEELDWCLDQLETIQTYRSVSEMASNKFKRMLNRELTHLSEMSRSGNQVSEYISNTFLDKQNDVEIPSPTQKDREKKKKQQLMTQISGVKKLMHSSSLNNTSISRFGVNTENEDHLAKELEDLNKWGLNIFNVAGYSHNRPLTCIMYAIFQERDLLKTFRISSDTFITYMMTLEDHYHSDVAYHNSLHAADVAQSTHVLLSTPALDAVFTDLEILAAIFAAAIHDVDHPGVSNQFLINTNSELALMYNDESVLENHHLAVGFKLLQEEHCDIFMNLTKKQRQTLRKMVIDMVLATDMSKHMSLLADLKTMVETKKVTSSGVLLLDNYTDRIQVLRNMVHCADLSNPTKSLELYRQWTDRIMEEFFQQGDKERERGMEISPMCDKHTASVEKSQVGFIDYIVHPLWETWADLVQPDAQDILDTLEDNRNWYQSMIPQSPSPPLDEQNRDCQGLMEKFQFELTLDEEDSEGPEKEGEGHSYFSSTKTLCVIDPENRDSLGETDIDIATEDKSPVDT
Procedure, shortened: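 Cell-based read-out of cAMP via a modified cyclic nucleotide-gated channel and membrane potential dye (535/590 nm) in HEK293 cells expressing PDE4 endogenously. Compounds tested up to 22.9 uM final; 100 uM RO 20-1724 reference.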

[9] = Primary qHTS for small molecule stabilizers of the endoplasmic reticulum resident proteome: Secreted ER Calcium Modulated Protein (SERCaMP) assay (AID 1508630; active means well fitted inhibition curve with a large enough effect; further: on the % scale 0 is the no-effect control and ±100 the full control effect); settings: SH-SY5Y GLuc-SERCaMP (Gaussia luciferase released on ER calcium loss) secretion, thapsigargin, luminescence; series mostly up to 38.4 µM
Procedure, shortened: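 The SH-SY5Y reporter protocol was run at 3 concentrations up to 38.3 uM (primary) or 11 concentrations (follow-up): 16 h compound, 100 nM thapsigargin for 4 h, then extracellular luciferase luminescence.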

[10] = target: Mitogen-activated protein kinase 10 (Mus musculus) (UniProt Q61831); test: JNK3 AlphaScreen Assay (AID 530); settings: JNK3 lysate, c-Jun phosphorylation; series mostly up to 57.1 µM
Procedure, shortened: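 Biotinylated GST-cJun(1-79) served as substrate for JNK3 in HepG2 lysates stimulated with IL-1beta and TNF-alpha. ATP was 10 uM final, pH 7.6. Ser73 phosphorylation was quantified by AlphaScreen (680 nm excitation).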

[11] = qHTS Assay for Identification of Small Molecule Agonists for Hypoxia Response Element Signaling Pathway (AID 914; active means well fitted activation curve with a large enough effect in the signal ratio, with a control signal flat, not every such curve was filed as active; the % refers to the signal ratio; further: % of control where 0% means no effect); settings: ME-180 (cervical carcinoma) HRE-bla reporter, beta-lactamase ratio, CoCl2, 17 h; activation: active compounds read high
Procedure, shortened: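 A beta-lactamase reporter under hypoxia response element control in ME-180 cells served as the system. Compound titrations plus EC50 CoCl2 ran 17 h at 37 degrees Celsius; AC50 values were fitted from %Activity.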

[12] = target: Cytochrome P450 3A4 (Homo sapiens) (UniProt P08684); test: qHTS Assay for Inhibitors and Substrates of Cytochrome P450 3A4 (AID 884; active means well fitted inhibition curve with a large enough effect; further: on the % scale 0 is the no-effect control and ±100 the full control effect; nearly all actives have a fitted effect of over 50% in size); settings: recombinant CYP3A4, Luciferin-PPXE luminescence; series mostly up to 57.1 µM
Chain of Cytochrome P450 3A4 (Homo sapiens) (P08684 whole entry, looked up): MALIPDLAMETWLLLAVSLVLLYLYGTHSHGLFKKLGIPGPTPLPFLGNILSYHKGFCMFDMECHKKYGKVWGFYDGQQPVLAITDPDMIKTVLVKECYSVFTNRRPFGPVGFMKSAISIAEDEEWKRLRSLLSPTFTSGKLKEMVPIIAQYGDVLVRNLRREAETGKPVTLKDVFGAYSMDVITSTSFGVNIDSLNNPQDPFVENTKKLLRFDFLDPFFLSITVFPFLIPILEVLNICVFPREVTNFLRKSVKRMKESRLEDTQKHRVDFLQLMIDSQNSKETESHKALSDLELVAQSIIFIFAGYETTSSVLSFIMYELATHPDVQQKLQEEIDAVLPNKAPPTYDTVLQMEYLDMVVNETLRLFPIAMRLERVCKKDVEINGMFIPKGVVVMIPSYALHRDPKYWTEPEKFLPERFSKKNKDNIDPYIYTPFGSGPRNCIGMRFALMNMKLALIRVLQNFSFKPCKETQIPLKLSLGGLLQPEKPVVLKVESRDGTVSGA
Procedure, shortened: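 Luminescent readout of luciferin produced by CYP3A4 (20 nM) dealkylation of Luciferin-PPXE, 25 uM (its KM). NADPH-driven reaction ran 60 min at RT after 10 min compound preincubation; data scaled to 57 uM ketoconazole as 100% inhibition.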

[13] = target: Cytochrome P450 2C9 (Homo sapiens) (UniProt P11712); test: qHTS Assay for Inhibitors and Substrates of Cytochrome P450 2C9 (AID 883; active means well fitted inhibition curve with a large enough effect; further: on the % scale 0 is the no-effect control and ±100 the full control effect; nearly all actives have a fitted effect of over 60% in size); settings: recombinant CYP2C9, luciferin-H luminescence, 60 min; series mostly up to 57.1 µM
Chain of Cytochrome P450 2C9 (Homo sapiens) (P11712 whole entry, looked up): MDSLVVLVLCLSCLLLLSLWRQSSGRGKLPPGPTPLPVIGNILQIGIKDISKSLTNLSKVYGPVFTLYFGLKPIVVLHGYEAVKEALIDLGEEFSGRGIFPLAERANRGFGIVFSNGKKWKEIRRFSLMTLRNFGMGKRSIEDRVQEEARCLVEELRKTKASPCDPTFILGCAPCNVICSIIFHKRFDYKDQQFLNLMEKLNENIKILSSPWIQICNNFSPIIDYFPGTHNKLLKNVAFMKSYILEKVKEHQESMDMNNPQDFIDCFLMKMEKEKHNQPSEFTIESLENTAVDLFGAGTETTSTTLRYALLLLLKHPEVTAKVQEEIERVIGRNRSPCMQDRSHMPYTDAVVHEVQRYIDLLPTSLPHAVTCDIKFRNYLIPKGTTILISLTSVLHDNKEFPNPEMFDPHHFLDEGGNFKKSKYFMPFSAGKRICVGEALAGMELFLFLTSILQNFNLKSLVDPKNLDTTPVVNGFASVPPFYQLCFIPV
Procedure, shortened: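 Human CYP2C9 (10nM) hydroxylated Luciferin-H (100uM, at its KM) to luciferin in 25mM KPO4. Compound was preincubated 10 min at 37C, then NADPH regeneration started a 60 min reaction at 37C. Luminescence was read after detection reagent, normalized to 57uM sulphaphenazole.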

[14] = target: Cytochrome P450 2D6 (Homo sapiens) (UniProt P10635); test: qHTS Assay for Inhibitors and Substrates of Cytochrome P450 2D6 (AID 891; active means well fitted inhibition curve with a large enough effect;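 further: luciferin methyl ether substrate demethylated by CYP2D6 with NADPH regeneration; on the % scale 0 is the no-effect control and ±100 the full control effect; nearly all actives have a fitted effect of over 60% in size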); settings: recombinant CYP2D6, luciferin-ME EGE luminescence; series mostly up to 57.1 µM
Chain of Cytochrome P450 2D6 (Homo sapiens) (P10635 whole entry, looked up): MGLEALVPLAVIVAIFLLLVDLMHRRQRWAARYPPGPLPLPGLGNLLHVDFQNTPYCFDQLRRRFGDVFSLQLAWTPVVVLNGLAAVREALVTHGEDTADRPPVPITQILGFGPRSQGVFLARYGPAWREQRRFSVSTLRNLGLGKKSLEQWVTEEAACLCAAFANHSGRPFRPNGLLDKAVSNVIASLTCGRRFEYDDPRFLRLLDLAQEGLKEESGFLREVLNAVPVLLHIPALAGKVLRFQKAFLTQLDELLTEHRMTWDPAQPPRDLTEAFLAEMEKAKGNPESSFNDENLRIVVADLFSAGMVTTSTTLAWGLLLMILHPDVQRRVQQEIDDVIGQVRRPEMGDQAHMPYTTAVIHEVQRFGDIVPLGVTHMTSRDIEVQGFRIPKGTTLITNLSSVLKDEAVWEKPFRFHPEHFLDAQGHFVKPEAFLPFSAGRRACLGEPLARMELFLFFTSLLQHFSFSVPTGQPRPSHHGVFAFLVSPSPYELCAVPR
Procedure, shortened: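 Luminescent read-out of luciferin formed by 5 nM human CYP2D6 demethylating 30 uM Luciferin-ME EGE (Km level) over 60 min at room temperature after NADPH regeneration addition. Data normalized to full inhibition by 1.43 uM quinidine.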

[15] = target: Cytochrome P450 2C19 (Homo sapiens) (UniProt P33261); test: qHTS Assay for Inhibitors and Substrates of Cytochrome P450 2C19 (AID 899; active means well fitted inhibition curve with a large enough effect; further: on the % scale 0 is the no-effect control and ±100 the full control effect; nearly all actives have a fitted effect of over 60% in size); settings: recombinant CYP2C19, luciferin-H EGE luminescence; series mostly up to 57.1 µM
Chain of Cytochrome P450 2C19 (Homo sapiens) (P33261 whole entry, looked up): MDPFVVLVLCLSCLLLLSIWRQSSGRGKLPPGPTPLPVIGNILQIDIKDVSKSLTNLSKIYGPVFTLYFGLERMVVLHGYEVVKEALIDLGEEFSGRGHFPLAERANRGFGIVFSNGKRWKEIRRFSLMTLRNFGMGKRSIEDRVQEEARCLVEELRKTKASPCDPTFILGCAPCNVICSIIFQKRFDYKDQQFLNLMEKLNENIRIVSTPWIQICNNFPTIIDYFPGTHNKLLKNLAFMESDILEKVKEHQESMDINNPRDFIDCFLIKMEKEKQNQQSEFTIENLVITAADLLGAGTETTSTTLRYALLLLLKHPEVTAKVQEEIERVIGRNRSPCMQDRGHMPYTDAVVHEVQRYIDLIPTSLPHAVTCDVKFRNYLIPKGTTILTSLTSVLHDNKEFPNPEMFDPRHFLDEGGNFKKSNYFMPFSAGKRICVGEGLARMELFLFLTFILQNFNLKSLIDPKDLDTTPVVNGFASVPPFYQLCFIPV
Procedure, shortened: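 Human CYP2C19 (5nM) with Luciferin-H EGE at 10uM (its KM) in 50mM KPO4 was preincubated with compound for 10 min at 37C. NADPH regeneration started a 60 min 37C reaction. Luciferin was read by luminescence, normalized to 57uM ketoconazole.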

SMILES | Potency [1] [µM] | activity change, negative = inhibition [2] [%] | Potency [3] | activity change, negative = inhibition [4] [%] | activity, negative = inhibition [5] [%] | Potency [6] [µM] | Potency [7] [µM] | Potency [8] | outcome [9] | Potency [10] | activation [11] [%] | Potency [12] | Potency [13] | Potency [14] | Potency [15]
Cn1c(=O)c(-c2cccc(Cl)c2)nc2cncnc21 | > 11.4 | -7.56 | 0.501 µM (active) | -2.65 | -10.2 | > 9.22 | > 46 | inactive | inactive | – | – | – | – | – | –
O=c1c(-c2cc(F)cc(F)c2)nc2cnc(Oc3ccccc3)nc2n1C1CC1 | > 11.4 | -6.73 | 2.51 µM (active) | -0.993 | -0.523 | > 9.22 | > 46 | inactive | inactive | inactive | 7.93 | – | – | – | –
O=C(Nc1cccc(F)c1)N1CCC2(CC1)CCN(C(=O)c1ccco1)CC2 | > 11.4 | -3.88 | inactive | 4.6 | 4.97 | – | > 46 | inactive | inactive | inactive | – | inactive | – | – | –
CCNc1ncc2nc(-c3ccc(F)cc3)c(=O)n(CCC#N)c2n1 | > 11.4 | -13.4 | 0.631 µM (active) | -10 | 16.7 | > 9.22 | – | – | inactive | inactive | – | – | – | – | –
O=C(c1cnccn1)N1CCC2(CC1)CCN(c1ccccc1)CC2 | > 11.4 | -3.01 | inactive | 9.49 | -24.3 | – | > 46 | inactive | inactive | inactive | – | inactive | – | – | –
O=C(c1cc(C(F)(F)F)cc(C(F)(F)F)c1)N1CCC2(CC1)CN(c1ncccn1)C2 | > 11.4 | -14.3 | inactive | 31 | 1.12 | – | > 46 | inactive | inactive | inactive | – | – | inactive | inactive | inactive
N#Cc1cccc(NC(=O)N2CC[C@@]3(CCCN(C(=O)c4cc(C(F)(F)F)cc(C(F)(F)F)c4)C3)C2)c1 | > 11.4 | 3.48 | inactive | 5.16 | -10.2 | – | > 46 | inactive | inactive | inactive | – | inactive | inactive | inactive | inactive
O=C(c1cnccn1)N1CCC2(CCCN(c3ncccn3)C2)CC1 | > 11.4 | -8.6 | inactive | 13.2 | -0.387 | – | > 46 | inactive | inactive | inactive | – | – | – | – | –
COC(=O)N1CCC2(CC1)CN(C(=O)Nc1ccc(OC)cc1)C2 | > 11.4 | -27.1 | inactive | 14.1 | -0.967 | – | > 46 | inactive | inactive | inactive | – | – | – | – | –
Cc1noc(C)c1C(=O)N1CCC2(CCN(Cc3nccs3)CC2)CC1 | > 11.4 | 11.4 | 12.6 µM (active) | -0.611 | 11.5 | – | > 46 | inactive | inactive | inactive | – | – | – | – | –
COc1cccc(Cn2c(=O)c(-c3cccc(C#N)c3)nc3cnc(Nc4ccccc4)nc32)c1 | > 11.4 | -3.95 | inactive | -12.1 | -14.2 | – | > 46 | inactive | inactive | inactive | – | – | – | – | –
